Screens as filed in PubChem.
KCNQ2 block – rat KCNQ2 potassium channel inhibitors, primary screen, cell-based, CHO-K1, FluxOR thallium flux, B-score; 20 min; stronger effect = lower value; B-score at 10 µM; 310,000 tested, 1.1% active;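 active = fluorescence ratio B-score at most minus 3 library SDs, with starting brightness B-score within 2 library SDs, cut at about -5.5 in these data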
KCNQ2 enhance – potentiators of rat KCNQ2 potassium channel; CHO-K1 KCNQ2, FluxOR thallium flux fluorescence; stronger effect = higher value; Potassium voltage-gated channel subfamily KQT member 2 (Rattus norvegicus), O88943; 310,000 tested, 0.54% active; B-score at 10 µM;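 active = fluorescence ratio B-score at least 3 SD of library B-scores, with initial fluorescence B-score within 3 of them, cut at about 5.3 in these data; same plate scores as AID 2156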;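 note: B-score of peak minus minimum over baseline fluorescence ratio after K+ and Tl+ stimulus; positive B-score means potentiation of KCNQ2 with more thallium influx and brighter signal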
Numbers without * were called inactive; i = inactive; · = not tested or not shown. A selection: hits, their analogues and other compounds. The true share with any hit is near 1.6%.

SMILES | KCNQ2 block | KCNQ2 enhance
CCn1c(SCC(=O)NCCc2ccccc2)nc2c([nH]c3ccccc32)c1=O | i | 0.23
CC[C@@H](C(=O)[C@@H](C)[C@@H](O)[C@H](C)CCc1ccc(C)c(O)c1C(=O)O)[C@H]1O[C@](CC)([C@H]2CC[C@](O)(CC)[C@H](C)O2)C[C@@H]1C | i | 27*
O=C(NCC1CCCN(Cc2ccc3nonc3c2)C1)c1cccc(C(F)(F)F)c1 (stereo not given) | -5.7* | -5.7
COc1ccccc1Nc1nc(-c2cccc([N+](=O)[O-])c2)cs1 | i | 1.6
CCOC(=O)C1=C(C)NC(=O)NC1c1cn(-c2ccccc2)nc1-c1cccs1 (stereo not given) | i | ·
COc1ccccc1NC(=O)CN(Cc1ccco1)C(=O)c1cccs1 | i | ·
O=C(CSc1ccc(F)cc1)Nc1nnc(-c2ccco2)o1 | i | 1.8
COc1ccc(Sc2ccccc2CN(C)C)cc1OC | i | 0.47
Cc1cccc(C)c1OCc1nc2ccccc2[nH]1 | -5.7* | -5.7
CC1(C)Cc2cccc(OCC(=O)N3CCN(c4cccc(Cl)c4)CC3)c2O1 | i | ·
Cn1c(SC2CCCCC2=O)nnc1-c1ccccc1F (stereo not given) | i | 1.4
CN1CCN(C(=O)CSc2nc(-c3ccco3)cc(C(F)(F)F)n2)CC1 | i | 0.86
O=C(NCc1ccc2c(c1)OCO2)C1CCN(c2nccc(C(F)(F)F)n2)CC1 | i | 0.65
COc1ccc(/C=C/C(=O)Oc2ccc(/C=N/NC(=O)c3ccncc3)cc2)cc1 | i | 0.25
COc1ccc(C)cc1Nc1n[n+](-c2ccccc2)c(-c2ccc(N(C)C)cc2)s1 | -5.7* | -5.7
Clc1nnc(NN=C2CCCC2)c2ccccc12 | i | 9.5*
S=c1[nH]cnc2scc(-c3ccccc3)c12 | i | 11*
CC1=C(/C=C/C(C)=C/C=C/C(C)=C\C(=O)O)C(C)(C)CCC1 | -7.7* | -7.7
CCOC(=O)C1CCN(C(c2cc3c(C)ccc(C)c3[nH]c2=O)c2nnnn2C2CCCCC2)CC1 (stereo not given) | i | ·
Cc1ccc(S(=O)(=O)N2CCC(C(=O)N3CCCC3C(=O)N[C@@H](CC(C)C)C(=O)NCC(N)=O)CC2)cc1 (stereo not given in full) | i | 1.3
NS(=O)(=O)c1ccc(NC(NC(=O)c2cccnc2)C(Cl)(Cl)Cl)cc1 (stereo not given) | i | ·
CC(C)(C)c1nc2ccccc2c2nnc(SCC(=O)NCc3ccco3)n12 | -6.5* | -6.5
O=C(Nc1ccc(Cl)cc1)c1cccc(NC2=NC3CS(=O)(=O)CC3S2)c1 (stereo not given) | i | ·
CCCCS(=O)CC(COC)OC(=O)c1ccccc1 (stereo not given) | i | 0.03
Cc1cc(N/N=C/c2ccc(O)cc2)c2cccc(C)c2n1 | i | 1.1
SMILES | KCNQ2 block | KCNQ2 enhance
COC(=O)C1=C(C)N(Cc2ccccc2)C(=NCc2cc(OC)c(OC)c(OC)c2)N[C@H]1c1cccc(F)c1 | i | ·
CCCc1cc(C(=O)N2CCN(c3ccccc3C)CC2)cs1 | -5.7* | -5.7
Cc1ccc(S(=O)(=O)c2ccc([N+](=O)[O-])cn2)cc1 | -6* | -6
CC(C)Cn1c(-c2ccco2)csc1=Nc1cccnc1 | -6.3* | -6.3
COc1ccc(CCC(=O)N2CCCC(Nc3ccccc3)C2)cc1OC (stereo not given) | i | ·
COc1ccc(N(C)S(=O)(=O)c2cccc(C(=O)NC3CCCC(C)C3C)c2)cc1 (stereo not given) | -7.3* | -7.3
O=C(NCCCN1CCOCC1)C(C(=O)NCCCN1CCOCC1)c1ncc(C(F)(F)F)cc1Cl | i | 0.07
Cc1cc(N2CCOCC2)ccc1/C=C\[N+](=O)[O-] | -7.1* | -7.1
COC(=O)C(Cc1ccc(OC(=O)c2ccccc2C)cc1)N1Cc2ccccc2C1=O (stereo not given) | -5.9* | -5.9
O=C(N/N=C/c1cccc(Cl)c1)C(c1ccncc1)N1CCOCC1 (stereo not given) | i | 0.56
COc1ccc(C(CNC(=O)CCNS(=O)(=O)c2ccc(C)cc2)N2CCOCC2)cc1 (stereo not given) | i | ·
CCCCCc1nnc(NC(=O)Cn2cnc3ccccc3c2=O)s1 | i | 0.71
CCOC(=O)c1c(NC(=O)C2c3ccccc3Oc3ccccc32)sc(C(C)=O)c1C | -5.7* | -5.7
CNC(=S)N/N=C/c1cc(Br)cc(Br)c1O | i | 7*
OC(CN1CC=C(/C=C/c2ccc(Br)cc2)CC1)c1ccccc1 (stereo not given) | i | 0.25
O=C(/C=C/c1cccc(Cl)c1)NCc1ccccc1 | i | 0.36
OCCNc1nc(Nc2ccccc2)nc2ccccc12 | i | 3.1
